The record followed here is PubChem BioAssay AID488969 (Vanderbilt High Throughput Screening Facility, 2010).

In all, about 110,000 compounds were measured (“z-score”: median about -0.1, highest 2% from about 2 on). What follows is part of a selection rich in the highest values, with near analogues and random picks from the rest. The source made the active and inactive calls.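 The calls were made as follows: active = z-score in the third read window above 3 or below -3; inactive = the rest.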

This experiment deals with Metabotropic glutamate receptor 8 (Rattus norvegicus) (UniProt P70579). Kind of experiment: rat mGluR8 modulators via GIRK flux, primary screen, cell-based, thallium flux, HTS (AID 488969). To be noted: HEK293 rat mGluR8, GIRK (G protein-gated inwardly rectifying potassium channel) thallium flux, FluoZin2; at 10 µM; stronger effect = higher value; submaximal glutamate (EC20) added with thallium.
Chain of Metabotropic glutamate receptor 8 (Rattus norvegicus) (P70579 whole entry, looked up): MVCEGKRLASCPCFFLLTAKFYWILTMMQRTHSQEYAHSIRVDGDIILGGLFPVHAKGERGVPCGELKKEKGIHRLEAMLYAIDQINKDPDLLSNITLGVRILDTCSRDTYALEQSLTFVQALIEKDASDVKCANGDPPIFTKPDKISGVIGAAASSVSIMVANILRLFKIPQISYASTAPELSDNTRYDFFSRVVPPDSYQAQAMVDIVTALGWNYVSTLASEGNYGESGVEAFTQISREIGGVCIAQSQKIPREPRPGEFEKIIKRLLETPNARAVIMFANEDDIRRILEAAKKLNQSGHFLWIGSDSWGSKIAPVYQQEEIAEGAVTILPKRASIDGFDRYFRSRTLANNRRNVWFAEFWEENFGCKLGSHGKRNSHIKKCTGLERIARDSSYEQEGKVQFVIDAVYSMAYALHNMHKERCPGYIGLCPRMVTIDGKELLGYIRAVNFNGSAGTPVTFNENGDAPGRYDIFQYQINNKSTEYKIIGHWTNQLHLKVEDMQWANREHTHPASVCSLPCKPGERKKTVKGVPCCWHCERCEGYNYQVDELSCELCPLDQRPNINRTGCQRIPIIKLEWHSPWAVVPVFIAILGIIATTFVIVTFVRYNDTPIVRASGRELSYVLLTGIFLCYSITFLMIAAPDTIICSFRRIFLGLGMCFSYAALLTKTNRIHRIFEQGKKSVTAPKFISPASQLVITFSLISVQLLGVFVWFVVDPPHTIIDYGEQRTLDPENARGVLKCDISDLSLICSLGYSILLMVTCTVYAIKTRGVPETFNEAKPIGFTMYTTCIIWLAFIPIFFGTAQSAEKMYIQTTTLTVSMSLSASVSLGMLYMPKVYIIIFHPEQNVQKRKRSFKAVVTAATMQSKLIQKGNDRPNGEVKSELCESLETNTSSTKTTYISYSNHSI
Regarding `Oc1c(/C=N/c2ncn[nH]2)ccc2ccccc12`, the z-score is 0.0888.

Regarding `COc1ccc(CC(=O)n2c(CC#N)nc3ccccc32)cc1OC`, the z-score is 0.0175.

Take `CCc1ccc(-c2nc(CN3CCC(C(=O)NCCN(CC)c4ccccc4)CC3)c(C)o2)cc1`: the z-score was 1.17.

For `COc1cccc(C2=NOC(C(=O)Nc3ccccc3SC)C2)c1` (stereo not given), the z-score came out at -0.115.

Take `O=C1CCc2cc(S(=O)(=O)NC(C(=O)NCc3cccnc3)c3ccccc3)ccc2N1` (stereo not given): the z-score was found to be -0.174.

As to `CCc1ccc(NC(=O)CSc2nc3ccccc3c(=O)n2CCCC(=O)N2CCCC2)cc1`, the z-score was -0.305.

On to `O=C(N[C@@H](Cc1ccccc1)c1nc2ccccc2[nH]1)c1cc([N+](=O)[O-])ccc1Cl`, for which the z-score was -0.361.

In the case of `Cc1noc(C)c1S(=O)(=O)N1CCN(c2ccccc2)CC1`, the z-score was found to be -0.073.

`CCOc1ccc(C(=O)/C=C/c2ccccc2C(F)(F)F)cc1` showed a z-score of -0.354.

For `O=C(CCCOc1ccc(Cl)cc1Cl)Nc1ccncc1`, the z-score amounted to 2.21.

For the molecule `CCc1nnc(NC(=O)c2cc(S(=O)(=O)N3CCN(c4ccccc4)CC3)ccc2Cl)s1`, the z-score is -0.438.

In turn, `O=C(NNC(=S)Nc1cccc(C(F)(F)F)c1)c1ccccc1Cl` yielded a z-score of 0.86.

`CC(Nc1nc(N2CCCCC2)nc2ccccc12)c1ccccc1` (stereo not given): the z-score is -2.21.

`O=C(CN1C2=NCCCN2c2ccccc21)c1ccc(Cl)cc1Cl` had a z-score of 0.287.

On to `O=C(Nc1nnc(-c2ccc(Cl)cc2)o1)c1ccc(N2C(=O)CCC2=O)cc1`, for which the z-score is 4.39 (active).

`O=C1CC(=C2c3ccccc3-c3ccccc32)C(=O)N1CCN1CCN(c2cccc(Cl)c2)CC1`: the z-score was -0.0614.

In turn, `FC(F)Oc1ccccc1NC(=S)NCc1ccco1` returned a z-score of 0.0626.

`Cc1[nH]n(-c2ccccc2)c(=O)c1C=Nc1cnc2ccccc2c1`: the z-score was 0.416.

`OC(CN=c1sc2ccccc2n1CC(O)COc1ccccc1)COc1ccccc1` (stereo not given) showed a z-score of 0.0732.

Turning to `COc1ccc(CNc2nc(-c3cccnc3)nn2C(=O)c2ccco2)cc1`, the z-score was 9.48 (active).

For the molecule `C/C(=N/NC(=O)c1ccc2c(c1)OCO2)c1ccc(NC(=O)C(F)(F)F)cc1`, the z-score stood at -0.151.

For the molecule `CCN1CCCC1CNC(=O)c1ccc(N2CCCC2=O)cc1` (stereo not given), the z-score was 1.38.

Take `Cc1nnc(NC(=O)c2ccc(S(=O)(=O)N3CCCCCC3)cc2)o1`: the z-score is -0.304.

Turning to `CCOc1ccc(C(=O)NC(=S)N(Cc2ccccc2)Cc2ccccc2)cc1`, the z-score is 11.7 (active).

For the molecule `O=c1oc(-c2ccc(Br)o2)nc2ccccc12`, the z-score was 5.63 (active).

For `CC(C)(C)NS(=O)(=O)c1ccc(CCC(=O)Nc2cc(Cl)ccc2Oc2ccccc2)cc1`, the z-score is 0.0264.

Regarding `Cc1ccc(-n2c(Cc3cccn3C)nnc2SCC(=O)NC2CCCCC2)cc1`, the z-score was 0.061.

Take `Cc1ccc(C)n1-c1ccc(C(=O)NCC2CCCO2)cc1` (stereo not given): the z-score amounted to -0.25.

`CN(C)c1ccc(/C=N/NC(=S)NCc2ccco2)cc1`: the z-score is 0.0065.

`O=C(C1CCCCC1)N1CCCC(c2nc3c(nnn3Cc3ccccc3)c(=O)[nH]2)C1` (stereo not given): the z-score came to 2.1.

`COc1ccccc1-n1c(CCn2nc(C)c(Br)c2C)n[nH]c1=S` gave a z-score of -0.472.

As to `CCc1cccc(NC(=O)NC2CCCCC2)c1`, the z-score is 4.38 (active).

As to `O=C(OCCN1C(=O)c2cccc3c(N4CCOCC4)ccc(c23)C1=O)c1cccc(Cl)c1`, the z-score was found to be 2.81.

Molecule `CC1CCCC(NC(=S)NC(=O)c2ccccc2Br)C1C` (stereo not given) yielded a z-score of 2.91.

As to `Cc1ccccc1NC(=S)NNc1ncc(C(F)(F)F)cc1Cl`, the z-score is 0.522.

Take `CC(=O)c1c(N2CCCC2)[nH]c(-c2ccccc2)nc1=S`: the z-score was 14.8 (active).

Turning to `COC(=O)N/N=C/c1ccc([N+](=O)[O-])o1`, the z-score was -0.0263.

For the molecule `O=C(Nc1ccncc1)c1ccc2c(c1)C(=O)N(CC1CCCO1)C2=O` (stereo not given), the z-score was -0.193.

Turning to `Cc1ccc(N(C(=O)c2csnn2)C(C(=O)NC(C)(C)C)c2ccncc2)cc1` (stereo not given), the z-score is -0.134.

For `CCc1cccc(OCC(=O)Nc2ccc(S(=O)(=O)Nc3onc(C)c3C)cc2)c1`, the z-score was -0.0589.

On to `O=c1nc(NCc2ccccc2Cl)cn[nH]1`, for which the z-score was 0.66.

Regarding `CCOC(=O)C1=C(CSc2nc(-c3ccccc3)ccc2C#N)OC(N)=C(C#N)C1c1ccccc1` (stereo not given), the z-score is 2.03.

Turning to `CC(C)(C)OC(=O)COc1cc(OCC(=O)OC(C)(C)C)c2c(=O)cc(-c3ccccc3)oc2c1`, the z-score was -0.331.

`O=C(Nc1ccc(N2CCN(C(=O)c3ccco3)CC2)cc1)c1ccc2c(c1)OCO2` gave a z-score of 0.192.

The molecule `CCOc1cc([C@H]2[C@@H]3CCCC[C@]3(O)CCN2CC(=O)NCc2ccco2)ccc1O` gave a z-score of -0.351.

Regarding `Cc1cc(NC(=O)CSc2nnc(-c3cccnc3)n2N)no1`, the z-score is -0.404.

`Cc1ccccc1NC(=O)/C(C#N)=C\c1cccnc1`: the z-score amounted to -0.183.

As for `COc1ccc(-c2nnc(NC(=O)c3ccc(S(=O)(=O)N4CCc5ccccc5C4)cc3)o2)cc1`, the z-score was 9.68 (active).

Take `O=C(Nc1ccc2nc(-c3ccc(Br)o3)[nH]c2c1)c1cccs1`: the z-score is -0.969.

For `Cc1ccnc(N(C(=O)c2cccs2)C(=O)c2cccs2)c1`, the z-score is -0.0449.

As for `Cc1cc(C)cc(C(=O)OCC(=O)Nc2cccc(S(=O)(=O)NC3=NCCCCC3)c2)c1`, the z-score was found to be 0.0544.

`COc1ccc(-c2cc3nc(C4CCN(C(=O)OC(C)(C)C)CC4)c(C(=O)O)cn3n2)cc1`: the z-score was -0.691.

The molecule `C/C(=N\NC(=O)COc1ccc(C)cc1C(C)C)c1ccc(-n2ccnc2)cc1` registered a z-score of 2.53.

For `CCn1c2ccccc2c2cc(/C=N/n3c(C)nnc3C)ccc21`, the z-score was -1.04.

Regarding `Cc1[nH]c2ccccc2c1NC(=O)CN1CCN(Cc2ccc3c(c2)OCO3)CC1`, the z-score is -0.288.

For `COCc1ccc(O)c2ncccc12`, the z-score was -0.0472.

The molecule `COc1cc2c(cc1OC)C(C(=O)NCCN1CCOCC1)C1c3ccccc3CCN1C2=O` (stereo not given) yielded a z-score of -1.12.

In the case of `COCCn1c(C)cc(C(=O)COC(=O)c2ccc(NC(=O)CC#N)cc2)c1C`, the z-score is -0.449.

The molecule `COc1cccc(CSc2nc3ccccc3[nH]2)c1` registered a z-score of 2.68.

In the case of `COc1ccc(-c2nc(Cn3c(SCc4ccc(F)cc4)nc4ccncc43)c(C)o2)cc1OC`, the z-score was 0.565.

`COc1ccccc1N1CCSC1C(N)=O` (stereo not given) displayed a z-score of 0.0543.

As for `Cc1ccc(OCC(=O)NNC(=O)C(C)Sc2ncnc3sc(C)c(C)c23)cc1` (stereo not given), the z-score is 7.7 (active).

Consider `O=C(NNC(=O)c1sc2ccccc2c1Cl)Nc1ccc(Cl)cc1`, for which the z-score is -0.0174.

For `N=c1oc2ccccc2cc1-c1nc(-c2ccc(Cl)cc2)cs1`, the z-score is -0.248.

In the case of `CC(C)C(C)(C#N)NC(=O)CSc1nnc(-c2ccncc2)n1Cc1ccccc1` (stereo not given), the z-score is 0.023.

Molecule `Cc1c(CCOC(=O)CC23CC4CC(CC(C4)C2)C3)sc[n+]1CC(=O)c1ccc(Br)cc1` displayed a z-score of 0.0917.

Consider `O=C(NC(=S)N1CCc2ccccc21)c1ccccc1`, for which the z-score was 7.58 (active).

Molecule `Clc1ccc(-c2n[nH]c3c2CCC3)c(Cl)c1` returned a z-score of 0.0993.

Regarding `O=C(C1CCN(S(=O)(=O)c2cccc3cccnc23)CC1)N1CCn2c1nc1ccccc12`, the z-score was -0.522.

Take `COc1ccc(S(=O)(=O)N(CCc2ccccc2)CC(=O)O)cc1Cl`: the z-score turned out to be -0.104.

In turn, `Nc1nc(CN2CCN(Cc3ccccc3)CC2)nc(Nc2ccccc2)n1` gave a z-score of 0.26.

On to `Cc1cc(NC(c2cccnc2)c2ccc3cccnc3c2O)no1` (stereo not given), for which the z-score was -0.344.

`Nc1nc(SCc2ccc([N+](=O)[O-])cc2)c2ncn(C3OC(CO)C(O)C3O)c2n1` (stereo not given) yielded a z-score of 2.28.

`CS(=O)(=O)Nc1ccc(C(=O)NC2CCCC2)cc1` gave a z-score of -0.00695.

For the molecule `CC(=O)N=C1SC2CS(=O)(=O)CC2N1c1ccc(-c2nc3ccc(C)cc3s2)cc1` (stereo not given), the z-score came out at 0.0589.
